This note sets out measurements from PubChem BioAssay AID2451 (National Center for Advancing Translational Sciences (NCATS), 2010).

Molecules are shown by their SMILES. The campaign covered roughly 290,000 compounds. About 2,100 (0.72%) were called active. A call without a number means that no potency is given here. Roughly 4% stayed inconclusive and do not appear here. This excerpt belongs to a sample that is enriched for actives. Unmarked numbers belong to inactive results. Calls follow the shape of the dose curve; as a rule, active = well fitted inhibition curve with a large enough effect; inconclusive = small, poorly fitted or top-dose-only effect, or effect the other way; inactive = flat fitted curve, though single readings scatter.
Potency is read from the fitted curve at half-maximal effect.

Fructose-bisphosphate aldolase (Giardia intestinalis (strain ATCC 50803 / WB clone C6)), sequence (A8B2U2 whole entry, looked up): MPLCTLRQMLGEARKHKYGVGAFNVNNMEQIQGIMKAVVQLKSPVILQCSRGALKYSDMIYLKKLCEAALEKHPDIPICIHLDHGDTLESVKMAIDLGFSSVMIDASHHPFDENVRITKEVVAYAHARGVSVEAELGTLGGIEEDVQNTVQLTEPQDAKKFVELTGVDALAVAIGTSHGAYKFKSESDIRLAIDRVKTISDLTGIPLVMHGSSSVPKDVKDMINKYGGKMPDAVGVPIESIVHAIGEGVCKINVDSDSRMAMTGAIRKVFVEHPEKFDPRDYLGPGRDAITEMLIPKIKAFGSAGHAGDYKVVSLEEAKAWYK

The experiment addresses Fructose-bisphosphate aldolase (Giardia intestinalis (strain ATCC 50803 / WB clone C6)) (UniProt A8B2U2). In words: qHTS Assay for Inhibitors of Fructose-1,6-bisphosphate Aldolase from Giardia Lamblia. Also: nearly all actives have a fitted effect of over 55% in size. Particulars: purified Giardia FBPA; series mostly up to 59.6 µM. An excerpt:
Assay Provider: Osnat Herzberg, University of Maryland
The objective of this project is to obtain compounds that inhibit Giardia lamblia growth. G. lamblia is a human pathogen which afflicts impoverished nations; it is the most common cause of outbreaks of diarrhea in the United States. During the course of our study of potential drug targets in Giardia, we have identified the Class II (Zn2+ functions in electrophilic catalysis) fructose-1,6-bisphosphate aldolase (FBPA) as an excellent candidate for drug targeting. FBPA is a key glycolytic pathway enzyme, essential for G. lamblia survival. The human FBPA belongs to the Class I aldolases, which have a different substrate binding site structure and a radically different catalytic mechanism (employing a lysine-Schiff base intermediate). Therefore, affinity-based or mechanism-based inhibitors of the Giardia FBPA are expected not to interfere with the catalytic function of the human FBPA.
A glyceraldehyde-3-phosphate dehydrogenase/triose phosphate isomerase/NAD/arsenate coupled assay was adapted to the 1536-well HTP format for use in the primary screen. This was done by coupling it to a diaphorase/resazurin/resorufin reaction that can be monitored by fluorescence (excitation, 544 nm; emission, 590 nm). Compounds identified in this screen will be further evaluated by coupling the glycerol-3-phosphate/triose phosphate isomerase/NADH assay to a phenazine methosulfate/tetranitroblue tetrazolium color reaction. False positives due to the dehydrogenases and diaphorase inhibition will be eliminated, and selectivity assay will triage inhibitors of mammalian triose phosphate isomerase and the Class I FBPA. G. lamblia FBPA inhibitors identified by the in vitro analyses will be examined for growth inhibition of Giardia trophozoites, and for cytotoxicity in human cells.
Step,Parameter,Value,Description
1,Enzyme reagent,2 uL,40 nM FBPA
2,Compound,23 nL,3.68 nM-57.5 uM final concentration
3,Time,10 min,RT Incubation
4,Substrate/detection Reagent,2 uL,Substrate + enzyme coupling system + AmpLite Red kit
5,Time,20 min,RT Incubation
6,Detector,525 nm/598 nm (Fluorescence),ViewLux Fluorescence Read (Read 1)
1,Medium-binding black solid-bottom Kalypsys plates. FRD or Kalypsys dispenser, 2 uL of FBPA enzyme. Bottle kept at 4C.
2,Compound Library (10 mM ,1:5 dilution). Pin-transferred for a [final] range of 3.68 nM-57.5 uM.
4,FRD or Kalypsys dispenser, 2 uL of reaction mixture. Bottle kept at 4C and covered in foil to protect from light.
6,ViewLux Protocol 1194; Excitation filter wheel A (525/20 Pol; BODIPY TMR FP), Emission filter wheel B (598/25 S; BODIPY TMR FP S).
Keywords: Fructose-bisphosphate aldolase, FBPA , Giardia lamblia , Giardia, HTS, Inhibitors
For the compound `Nc1ccc2nc3c(=O)[nH]c(=S)[nH]c3nc2c1`, the Potency is 3.54 µM (active). Next, `COc1ccc(C(=O)NCCSc2ccccc2C)cc1`: “inactive”; `CCn1c(SCC(=O)N/N=C/c2ccccc2OCC(=O)O)nnc1-c1ccc(C(C)(C)C)cc1`: “inactive”; `Cc1ccc(O)c(/C=N/NC(=O)COc2ccc3c(C)cc(=O)oc3c2)c1`: “inactive”. Then `COc1ccc(C)cc1N(CC(=O)N1CCCC1)S(=O)(=O)c1ccccc1`, with “inactive”; and `Cc1cnc(NC(=O)CSc2nnc(-c3ccccc3)n2Cc2ccccc2)s1`, with “inactive”. Then `Cc1ccc2c(Cl)c(C(=O)NCCCn3ccnc3)sc2c1`, with “inactive”; and `Cc1cccc(N(Cc2ccccc2)C(=O)c2ccccc2F)c1`, with “inactive”; and `Cc1ccc(OCC(=O)Nc2ccc3oc(=O)ccc3c2)cc1C`, with “inactive”. As to `CN1CCN(CCCCOc2cccc3ccccc23)CC1`, the Potency result was “inactive”. Regarding `CCNC(=O)CC1C(=O)N(c2ccc(OC)cc2)C(=O)N1CCOC` (stereo not given), the Potency result is “inactive”. As to `O=C(CSc1cccc[n+]1[O-])c1ccc(-c2ccccc2)cc1`, the Potency is 17.7 µM (active). Next, `CC(CN1CCOCC1)OC(=O)c1ccc(C(C)(C)C)cc1` (stereo not given): “inactive”; `COc1ccc(C(=O)NNS(=O)(=O)c2ccc(C)cc2)cc1`: “inactive”. `CSc1n[nH]c(=S)n1N`: the Potency is 19.9 µM (active).

Consider `COc1ccc(C2c3[nH]c4ccccc4c3C[C@H]3C(=O)N(CC(C)C)CC(=O)N23)c(OC)c1` (stereo not given in full), for which the Potency result was “inactive”. As to `Nc1c(C(=O)NCc2ccccc2)nnn1Cc1cccc(Cl)c1`, the Potency result is “inactive”. `Cc1ccccc1OCC(=O)Nc1nnc(S(=O)(=O)N2CCCC2)s1`: the Potency result was “inactive”. Then `COC(=O)c1cccc(N2C(=O)C3C4C=CC(CC4)C3C2=O)c1` (stereo not given), with “inactive”; and `CC(C)CC(=O)N1CCN(Cc2cccc(Cl)c2)CC1`, with “inactive”; and `Cc1cccc(-c2nnc(SCC(=O)O)n2Cc2ccccc2)c1`, with 15.8 µM (active). Next, `C=CCc1c(C)nc2cc(-c3ccccc3)[nH]n2c1=O`: “inactive”; `Cc1ccc(C(=O)NCC(=O)OCc2nnc(-c3ccccc3)o2)cc1`: “inactive”; `COc1ccc(OC)c(Nc2nc(-c3ccc(O)c(O)c3)cs2)c1`: 8.89 µM (active). Next, `Brc1ccc(OCCn2ccnc2)cc1`: “inactive”; `CCc1nnc(NC(=O)CSc2nnc(-c3ccncc3)n2Cc2ccccc2)s1`: “inactive”; `CCOC(=O)CSc1nnc(NC(=O)c2cccc(S(=O)(=O)N3CCCCC3)c2)s1`: “inactive”. For the compound `Cc1ccc(S(=O)(=O)N(CCCN(C)C)Cc2ccc3c(c2)OCO3)cc1`, the Potency result was “inactive”. Then `Cc1c(C)c(C)c2[nH]c(=S)[nH]c2c1C`, with “inactive”. On to `CCCCN1C(=O)C(C)=C(C)C1OCCc1ccc(OC)c(OC)c1` (stereo not given), for which the Potency result is “inactive”. Then `CCOc1ccc(N(C)Cc2cc(=O)oc3ccc(OC)cc23)cc1`, with “inactive”; and `Cc1ccc(C)c(N2CCN(S(=O)(=O)c3c(C)[nH]c(C)c3C(=O)N3CCCC3)CC2)c1`, with “inactive”.

Consider `C=CCOc1ccccc1/C=N/NC(=O)Cc1ccccc1`, for which the Potency result was “inactive”. Consider `CC(NC(=S)NNS(=O)(=O)c1ccc(C(C)(C)C)cc1)c1ccccc1` (stereo not given), for which the Potency entry is “inactive”. `CC1CCCN(CCOCCOc2ccccc2-c2ccccc2)C1` (stereo not given): the Potency entry is “inactive”.

As to `O=c1oc2ccccc2c(CNc2ccccc2)c1[N+](=O)[O-]`, the Potency entry is “inactive”. Next, `O=C1CCCN1CCCNC(=S)Nc1ccc(F)c(Cl)c1`: 14.1 µM (active); `COC(=O)c1cc(S(=O)(=O)N2CCN(c3cc(C)ccc3C)CC2)c[nH]1`: “inactive”. Take `O=[N+]([O-])c1ccc2nc(-c3ccccn3)[nH]c2c1`: the Potency is 7.92 µM (active). Then `Cn1nccc1/C=N\NC(=O)c1ccc(Cl)cc1`, with “inactive”. Consider `Cc1nc2cc(C(F)(F)F)ccc2n1CCNc1nc(-c2cc(Cl)c(N)c(Cl)c2)cs1`, for which the Potency result was “inactive”. Take `O=C(Nc1cccc(Cl)c1)c1cc(S(=O)(=O)N2CCCCC2)c[nH]1`: the Potency entry is “inactive”. Then `O=c1[nH]c2ccccc2n2c(-c3ccccc3)nnc12`, with 0.998 µM (active). As for `CCN(CC)Cc1c(C(=O)N/N=C/c2cccc(OCc3ccc(F)cc3)c2)nnn1-c1nonc1N`, the Potency entry is “inactive”. Regarding `CCc1ccc2c(c1)C1(NN=C(c3ccccc3)S1)C(=O)N2` (stereo not given), the Potency is 15.8 µM (active). Turning to `CCc1ccc2c(c1)C(c1ccc([N+](=O)[O-])cc1)=NNC(c1ccccc1)=N2`, the Potency result is “inactive”. Then `O=C(c1ccccc1)N1CCN(C(=O)c2cc3nc(-c4ccccc4)cc(C(F)(F)F)n3n2)CC1`, with “inactive”; and `O=C(/C=C/c1ccco1)NC(=S)Nc1ccccc1Br`, with “inactive”. Then `CCNC(=O)N1CCCC(C(=O)c2ccc(-c3ccccc3)cc2)C1` (stereo not given), with “inactive”; and `Cc1ccc(CC2CC(=O)N(c3nc(C)cc(C)n3)C2=O)cc1` (stereo not given), with “inactive”; and `Cc1cc(C)cc(NC(=O)C2CCN(c3nc(C)cc(C)n3)CC2)c1`, with “inactive”. Regarding `COC(=O)CC1=NN(c2nc(C)cc(C)n2)C(=O)C1`, the Potency was 5.61 µM (active).

In the case of `O=c1[nH]c(=O)n(-c2ccccc2)c(O)c1C=NC12CN3CN(CN(C3)C1)C2`, the Potency result is “inactive”.

For the compound `Cc1cccc(-n2c(O)c(C=Nc3ccccc3N)c(=O)[nH]c2=O)c1`, the Potency entry was “inactive”. Next, `CCCCC(=O)N/N=C/c1c(O)n(-c2ccccc2)c(=O)[nH]c1=O`: 8.89 µM (active).
